Assay outcomes as filed in PubChem.
PLK1 PBD block: PLK1 (human) polo-box domain binding inhibition; P53350; Plk1 PBD binding of FITC phosphopeptide, fluorescence polarization; Potency, µM, for the others: max response, negative = inhibition, most hits filed as inhibitors; 360,000 compounds, 2.8% hits; AID 720504; also: series mostly up to about 57 µM; % is scaled to controls: 0 for no effect and ±100 for the full control effect; nearly all actives have a fitted effect of over 65% in size
Tb PFK inh: T. brucei PFK enzyme inhibition; T. brucei PFK, ADP-Glo luminescence; Potency, µM (doses to about 57.5 µM), for inactives: top-dose activity, negative = inhibition, usual class: inhibitors; 330,000 compounds, 0.17% hits; AID 485367;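 also: 0% = uninhibited 1x PFK enzyme wells and -100% = no-enzyme wells; nearly all actives have a fitted effect of over 60% in size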
Target sequence (O15648 whole entry, looked up): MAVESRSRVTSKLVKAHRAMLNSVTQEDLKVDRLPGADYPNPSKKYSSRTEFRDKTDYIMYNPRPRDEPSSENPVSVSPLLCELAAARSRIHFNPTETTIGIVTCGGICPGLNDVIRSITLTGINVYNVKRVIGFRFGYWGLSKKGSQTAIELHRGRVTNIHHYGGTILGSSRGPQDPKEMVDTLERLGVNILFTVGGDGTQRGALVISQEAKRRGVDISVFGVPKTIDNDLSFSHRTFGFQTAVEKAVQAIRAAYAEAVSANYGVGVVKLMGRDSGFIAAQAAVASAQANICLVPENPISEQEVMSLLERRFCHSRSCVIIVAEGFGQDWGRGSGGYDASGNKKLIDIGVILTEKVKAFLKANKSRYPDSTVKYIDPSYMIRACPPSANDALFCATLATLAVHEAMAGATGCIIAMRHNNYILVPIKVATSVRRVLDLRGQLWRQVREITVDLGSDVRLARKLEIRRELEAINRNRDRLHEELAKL
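1.25 nM PFK with 0.5 mM F6P and 0.1 mM ATP in 0.1 M TEA pH 8.0, 5 mM MgCl2, incubated 45 min at room temperature; ADP measured by ADP-Glo luminescence; compounds titrated up to 57 uM.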
VDR inhibitor: inhibitors of human vitamin D receptor. P11473. 400,000 compounds, 0.93% hits. AID 504847. VDR-SRC2-3 peptide fluorescence polarization, 2 h. Potency, µM, inactives show max response, negative = inhibition, hits mostly inhibitors; also: % is scaled to controls: 0 for no effect and ±100 for the full control effect
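Fluorescence polarization assay measuring small-molecule disruption of VDR binding to the coregulator peptide SRC2-3. Compounds were pin-transferred (23 nl) into the reagent mix and incubated 2 h at room temperature before reading.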
BRCA1 expr up: increases BRCA1 expression | MCF7-BRCA1-FFLuc reporter, luminescence, 48 h; response scale: scaled: vehicle 0%, 10 µM genistein 100% | Potency, µM (series often up to 46.1 µM), for inactives: at the top dose activation, actives largely listed as activators | 380,000 compounds, 1.1% hits; also: nearly all actives have a fitted effect of over 80% in size
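Reporter cells (MCF7, BRCA1 promoter-firefly luciferase) received library compounds across a concentration series for 48 h. End-point luminescence was measured and concentration-effect curves derived after normalization.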
* = called active by the depositor. Rows were chosen to be rich in hits. Some 3.9% of all compounds tested hit in one or more screens of this group. Calls follow the shape of the dose curve; as a rule, active = well fitted curve in the direction sought with a large enough effect; inconclusive = small, poorly fitted or top-dose-only effect, or another doubt; inactive = no such curve, though single readings can be large; an effect the other way counts as inactive or inconclusive. Potency is read from the fitted curve at half-maximal effect.

How did CC(C)NC(=O)C1(c2ccccc2)CC1(Cl)Cl (stereo not given) do in these assays?
PLK1 PBD block: 13µM*; Tb PFK inh: 0%; VDR inhibitor: -28%; BRCA1 expr up: 0%

How did O=C1Cc2cc(S(=O)(=O)N3CCN(c4ccc(C(=O)O)cc4)CC3)ccc2N1 do in these assays?
BRCA1 expr up: -16%

Results for NCCNCCNCCN ?
PLK1 PBD block: -10%; Tb PFK inh: -1%; VDR inhibitor: 10%; BRCA1 expr up: 1%

What do the screens show for `Cc1cccc(OCC(=O)NCCCNC(=O)c2cccnc2)c1`?
PLK1 PBD block: -17%; Tb PFK inh: 12%; VDR inhibitor: 3%; BRCA1 expr up: -12%

What do the screens show for `COc1ccc(S(=O)(=O)NC(=O)C2(C)CCN2C(=O)C2(c3ccc(Cl)cc3)CCC2)cc1` (stereo not given)?
PLK1 PBD block: 0%; BRCA1 expr up: 1%

What do the screens show for `COc1cc(NC(=O)CN2CCN(S(=O)(=O)/C=C/c3ccccc3)CC2)cc(OC)c1OC`?
PLK1 PBD block: -6%; Tb PFK inh: 0%; VDR inhibitor: inconclusive; BRCA1 expr up: 3%

How did O=C(NCc1ccc(F)cc1)c1cccs1 do in these assays?
PLK1 PBD block: -10%; Tb PFK inh: -27%; VDR inhibitor: -19%; BRCA1 expr up: 3%

Results for Oc1c(Br)cc(Br)c(/C=N/n2c(-c3ccccc3)n[nH]c2=S)c1Br ?
PLK1 PBD block: 12µM*; Tb PFK inh: -20%; VDR inhibitor: inconclusive; BRCA1 expr up: -48%

How did NS(=O)(=O)c1ccc(CCNC(=O)Cn2c(-c3cccs3)cc3ccccc32)cc1 do in these assays?
VDR inhibitor: 12%

How did CC1(c2ccccc2)NC(=O)N(CC(=O)Nc2nc(-c3ccccn3)cs2)C1=O (stereo not given) do in these assays?
PLK1 PBD block: inconclusive; Tb PFK inh: -2%; VDR inhibitor: -29%; BRCA1 expr up: -53%

Results for COc1ccc(C)cc1NC(=O)C(OC(=O)c1ccc([N+](=O)[O-])o1)c1ccccc1 (stereo not given) ?
PLK1 PBD block: 27µM*; Tb PFK inh: 4%; VDR inhibitor: -5%; BRCA1 expr up: -24%

How did COC(=O)NC(c1ccccc1)C1(C(=O)OC)C(=O)Cc2ccccc21 (stereo not given) do in these assays?
VDR inhibitor: -12%

How did CCc1ccc(OCc2nnc(-c3ccccc3Br)o2)cc1 do in these assays?
PLK1 PBD block: 30µM*; Tb PFK inh: -1%; VDR inhibitor: -7%; BRCA1 expr up: 15%

What do the screens show for `COc1ccc(CNc2ncncc2-c2ccoc2)c(OC)c1`?
VDR inhibitor: 50µM*

Results for O=C(CNS(=O)(=O)c1ccccc1)NCC(=O)OCc1ccc(Br)cc1 ?
PLK1 PBD block: 12µM*; Tb PFK inh: -11%; VDR inhibitor: inconclusive; BRCA1 expr up: -7%

Results for CC(=O)Nc1ccc(C(=O)Nc2cc(C)on2)cc1 ?
PLK1 PBD block: 2%; Tb PFK inh: inconclusive; VDR inhibitor: -9%; BRCA1 expr up: 56%

What do the screens show for `CCC(C)NC(=O)c1ccc2nc(-c3ccco3)c(-c3ccco3)nc2c1` (stereo not given)?
VDR inhibitor: 50µM*; BRCA1 expr up: 38%

How did CC(C(=O)O)c1ccc(C(=O)c2ccccc2)s1 (stereo not given) do in these assays?
PLK1 PBD block: -14%; Tb PFK inh: -10%; VDR inhibitor: 8%; BRCA1 expr up: 14µM*

What do the screens show for `CC1=C(C#N)c2nc(N)c(C#N)c(C)c2/C1=C\c1ccc(-c2ccccc2C(=O)O)o1`?
PLK1 PBD block: 27µM*; Tb PFK inh: -1%; VDR inhibitor: 8%; BRCA1 expr up: 6%

What do the screens show for `Cc1ccccc1S(=O)(=O)N1[C@@H](c2ccc(Br)cc2)C(C(=O)O)=CC[C@H]1c1ccc(Cl)cc1`?
PLK1 PBD block: 21µM*; Tb PFK inh: 0%; VDR inhibitor: inconclusive; BRCA1 expr up: 8%

What do the screens show for `O=C(NCCCN1CCCCC1)C1CCN(c2ncnc3c2nc2n3CCCCC2)CC1`?
PLK1 PBD block: 27µM*; Tb PFK inh: 2%; VDR inhibitor: inconclusive; BRCA1 expr up: 0%

What do the screens show for `CN(C)/C=N/c1nc2nccc(-c3ccccc3)n2n1`?
PLK1 PBD block: 27µM*; Tb PFK inh: -3%; VDR inhibitor: -13%; BRCA1 expr up: -1%

How did CCC(=O)Nc1ccc2oc(-c3cccc(C)c3)nc2c1 do in these assays?
PLK1 PBD block: 3µM*; Tb PFK inh: inconclusive; VDR inhibitor: inconclusive; BRCA1 expr up: 38%

How did COc1cccc(Cn2nnc3c(=O)[nH]c(C4CCN(C(=O)c5ccccc5Cl)CC4)nc32)c1 do in these assays?
VDR inhibitor: 8%

What do the screens show for `COc1ccc2cc[nH]c2c1`?
PLK1 PBD block: 21µM*; Tb PFK inh: -8%; VDR inhibitor: inconclusive; BRCA1 expr up: -11%

How did O=C(Nc1ccc(OC(F)F)cc1)c1nc(SCc2ccccc2F)ncc1Cl do in these assays?
BRCA1 expr up: -6%

What do the screens show for `COc1ccccc1N(CC(=O)NCc1ccco1)S(=O)(=O)c1ccc(C)cc1`?
PLK1 PBD block: 27µM*; Tb PFK inh: inconclusive; VDR inhibitor: -13%; BRCA1 expr up: -2%

How did Cc1ccc(-c2cc(C(=O)N3CCN(S(=O)(=O)c4ccc(Br)cc4)CC3)[nH]n2)cc1C do in these assays?
VDR inhibitor: -3%

How did COc1cc(C=CC(=O)c2ccccc2)cc(OC)c1OC do in these assays?
PLK1 PBD block: -22%; BRCA1 expr up: -60%

What do the screens show for `Cc1[nH]n(-c2ccccc2)c(=O)c1C=NC1CCCCCC1`?
PLK1 PBD block: -13%; Tb PFK inh: -2%; VDR inhibitor: -4%; BRCA1 expr up: 53%

How did Cc1ccc2c(c1)c1c(c(=O)n(-c3ccccc3)c(=O)n1CC(=O)NCCC1=CCCCC1)n2C do in these assays?
VDR inhibitor: 7%; BRCA1 expr up: 5%

What do the screens show for `Cn1cc(-c2csc(C(O)c3ccccc3)n2)cn1` (stereo not given)?
PLK1 PBD block: 4%; BRCA1 expr up: 44%

What do the screens show for `O=C(O)/C=C/C(=O)N1CCN(c2ccc(F)cc2)CC1`?
PLK1 PBD block: 19µM*; Tb PFK inh: -9%; VDR inhibitor: -6%; BRCA1 expr up: 13%

What do the screens show for `Cc1ccc(NC(=O)Nc2ccc3c(c2)OCO3)c(OC(F)F)c1`?
PLK1 PBD block: -6%; Tb PFK inh: 8%; VDR inhibitor: -9%; BRCA1 expr up: 2.5µM*

What do the screens show for `COc1ccc(-n2nc3cc(C)c(N)c(Br)c3n2)cc1`?
PLK1 PBD block: 3.8µM*; Tb PFK inh: -1%; VDR inhibitor: -1%; BRCA1 expr up: 50%
